Source: PubChem BioAssay AID463082 (The Scripps Research Institute Molecular Screening Center, 2010)
Screen size: about 330,000 compounds; about 4,900 (1.5%) were called active. This is one part of a sample in which actives are shown more often than they occur. Unmarked numbers belong to inactive results.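 How the source made its calls: active means inhibition above the mean inhibition across the screen plus 3 SD (cut at about 25% in these data); inactive means the rest.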

What follows are molecules tested against Platelet-activating factor acetylhydrolase (Homo sapiens) (UniProt Q13093) (assay: pPAFAH enzyme inhibitors, primary screen, biochemical, fluorescence polarization, human (AID 463082;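 further: inhibitors block binding of the rhodamine activity-based probe so polarization drops; 0% = enzyme with DMSO and 100% = wells lacking pPAFAH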)). Conditions: recombinant pPAFAH, FP-rhodamine probe fluorescence polarization; at 3.39 µM; hits give high values.
Platelet-activating factor acetylhydrolase (Homo sapiens), sequence (Q13093 whole entry, looked up): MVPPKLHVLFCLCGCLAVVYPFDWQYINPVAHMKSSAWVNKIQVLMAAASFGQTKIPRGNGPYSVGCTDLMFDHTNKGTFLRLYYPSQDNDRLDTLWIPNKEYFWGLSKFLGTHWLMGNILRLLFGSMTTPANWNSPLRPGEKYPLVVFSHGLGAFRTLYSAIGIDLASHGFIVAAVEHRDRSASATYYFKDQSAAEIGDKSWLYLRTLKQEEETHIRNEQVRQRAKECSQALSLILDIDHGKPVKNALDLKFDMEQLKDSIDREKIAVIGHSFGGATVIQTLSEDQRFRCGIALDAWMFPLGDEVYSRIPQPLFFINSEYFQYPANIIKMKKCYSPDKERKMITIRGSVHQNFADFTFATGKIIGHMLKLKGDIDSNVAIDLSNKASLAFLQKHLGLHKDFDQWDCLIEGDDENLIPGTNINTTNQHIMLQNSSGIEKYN

| Compound | inhibition |
| --- | --- |
| CCN(CC(=O)Nc1ccc(OC)cc1)C(=O)c1ccc(=O)n(Cc2ccccc2)n1 | -1.18% |
| CC(C)Nc1ccc(-n2nc3ccccc3[n+]2[O-])cc1 | -0.33% |
| O=C(Nc1cccc(F)c1)c1cc(-c2ccco2)nc2ccccc12 | 16% |
| Cc1cc(F)ccc1S(=O)(=O)Nc1ncnc2scc(-c3ccc(F)cc3)c12 | 30.3% (active) |
| CCOc1cc(C(=O)N2CCc3cc(OC)c(OC)cc3C2)ccc1OC(F)F | 11% |
| O=C(CNC(=O)c1n[nH]c2ccccc12)Nc1cc(Cl)ccc1Cl | -4.9% |
| O=C(NC(=S)Nc1ccc(Cl)c(C(=O)O)c1)c1cncc(Br)c1 | 0.25% |
| O=[N+]([O-])c1ncc(Br)cc1Nc1ccccc1 | 0.58% |
| CS/C(=C\C(=O)c1ccco1)Nc1ccccc1Cl | 3.63% |
| COc1ccccc1OCc1nnc(SCC(N)=O)n1-c1ccccc1 | -7.86% |
| C=CCn1c(N)cc(=O)nc1SCC(=O)Nc1cccc2ccccc12 | 0.51% |
| COc1ccc(NC(C)=O)cc1NC(=O)CN1CCN(C2c3ccccc3-c3ccccc32)CC1 | 7.04% |
| CCN(C(=O)COC(=O)c1cc(NS(=O)(=O)c2ccc(Cl)c([N+](=O)[O-])c2)ccc1O)C1CCCCC1 | -1.02% |
| CC(C)CC(=O)Nc1cc(C(F)(F)F)ccc1N1CCOCC1 | -1.9% |
| CCCCNC(=O)C1CCC(=O)N1CCc1ccccc1 (configuration not stated) | 3.82% |
| Cc1ccccc1CS(=O)(=O)CC1(O)CCN(C(=O)c2cccc(C(F)(F)F)c2)CC1 | -7.07% |
| COc1ccccc1C(=O)Nc1ccnn1C1CCN(C(=O)C(C)(C)C)CC1 | -0.55% |
| Cn1cccc1/C=N/NC(=O)c1ccc(OC(F)(F)C(F)F)cc1 | 6.18% |
| COC(=O)[C@]1(C)CCC[C@@]2(C)C3CC[C@]4(OC(C)=O)C[C@@]3(CCC21)CC4=NO (some centres not stated) | -4.31% |
| CCOC(=O)c1c(C)oc(C)c(C(=O)OCC)c1=O | -1.33% |
| Cc1cc(=O)[nH]c(SCc2ccc(Cl)cc2)n1 | -2.26% |
| Cc1cccc(C)c1N1CCN(S(=O)(=O)N2CCCCC2)CC1 | 0.66% |
| O=C(/C=C/c1cccs1)c1cc(Cl)ccc1OC(=O)N1CCOCC1 | 42.8% (active) |

| Compound | inhibition |
| --- | --- |
| CCCCCCCCCCCCCCCC(=O)OC/C=C(C)/C=C/C=C(C)/C=C/C1=C(C)CCCC1(C)C | 25.7% (active) |
| Cc1cc(C)cc(N(CC(=O)NC2CCCC2)C(=O)CCC(=O)Nc2nccs2)c1 | 1.33% |
| Cc1ccc(CNC(=O)COc2ccc(S(=O)(=O)NC(C)C)cc2)cc1 | -3.29% |
| Cc1ccsc1/C=N/Nc1ccc(Cl)nn1 | 8.65% |
| CCCn1c(SCC(=O)c2ccc3c(c2)OCCO3)nnc1C(C)C | 3.84% |
| Cc1cc(/C=N/NC(=O)CC2(C)OCCO2)c(C)n1-c1ccc(Cl)c(Cl)c1 | 27.6% (active) |
| CCOc1ccccc1NS(=O)(=O)c1c[nH]c(C(=O)OC)c1 | -0.19% |
| COC(=O)c1ccc(CNC(=O)c2ccc3oc(C(C)C)nc3c2)cc1 | -0.67% |
| CC(=O)Nc1cccc(Nc2nc(-c3cccs3)nc3ccccc23)c1 | -12.8% |
| O=C(O)c1cccc(NC(=S)N/N=C/c2c[nH]c3ccccc23)c1 | 26.4% (active) |
| COc1cc2c(C(=O)O)c(C)n(C)c2c2ccccc12 | 8.22% |
| N#CC(Cc1cc2ccccc2n1S(=O)(=O)c1ccccc1)OCc1ccccc1 (configuration not stated) | 3.57% |
| CC(=O)Nc1cccc(C(=O)OCC(=O)Nc2nnc(-c3ccccc3)o2)c1 | 5.98% |
| Oc1ccc(N=Nc2nccs2)c(O)c1 | 37.2% (active) |
| O=C(CCC1CCCCC1)Nc1cc(C(F)(F)F)ccc1N1CCOCC1 | 37.1% (active) |
| CCCCN1C(=O)CCC(C(=O)O)C1c1ccc(OC)cc1 (configuration not stated) | 2.74% |
| c1ccc(CSc2nnc(-c3ccco3)c(-c3ccco3)n2)cc1 | 62% (active) |
| Cc1cccc(C)c1NC(=O)CNC(=O)Cc1ccc(Br)cc1 | 1.92% |
| Cc1ccc(C)c(S(=O)(=O)Nc2cc(C)on2)c1 | -1.93% |
| COc1ccccc1OCCNC(=O)C(CCSC)NC(=O)COc1ccccc1 (configuration not stated) | 1.04% |
| CN(C)S(=O)(=O)c1cccc(-c2nn(-c3ccccc3)cc2/C=C2\SC(=S)N(CC(=O)O)C2=O)c1 | 38.2% (active) |
| Cc1cc(=O)[nH]c(SCc2cccc(F)c2)n1 | -3.14% |
| CC[C@]12c3[nH]c4cc(CCC(=O)N(C)C)ccc4c3CCN1C(=O)[C@@H](CC(=O)NCC13CC4CC(CC(C4)C1)C3)C[C@@H]2C(=O)N1CCN(C(=O)C2CC2)CC1 | 1.87% |

| Compound | inhibition |
| --- | --- |
| N#C/C(=C\c1ccc(O)c(O)c1)C(=O)NCc1ccccc1 | 28.2% (active) |
| O=C(NCc1ccc(F)cc1)C(c1ccccc1)N(C(=O)c1csnn1)C1CC1 (configuration not stated) | -2.59% |
| O=C(Nc1nnc(SCc2ccccc2Cl)s1)c1cccc([N+](=O)[O-])c1 | 22.8% |
| Cc1cc(/C=C2\SC(=Nc3ccc(N4CCOCC4)cc3)N(C)C2=O)c(C)n1-c1cccnc1 | 2.99% |
| Nc1nc(Br)c2ccccc2c1-c1ccc(F)cc1 | 29.3% (active) |
| S=C(NCCc1ccccc1)NCC1CCCO1 (configuration not stated) | 3.38% |
| CCCc1ccc(C(=O)[C@@H]2[C@@H](C(C)=O)N3c4ccc(F)cc4C=C[C@@H]3[C@@]23C(=O)Nc2ccccc23)cc1 | 2.89% |
| C=CCn1c(Oc2ccc(C(=O)OC)cc2)nc2c1c(=O)n(C)c(=O)n2C | -2.33% |
| Cc1ccccc1C(=O)NC(=S)Nc1ccc(N2CCN(C(=O)c3ccccc3)CC2)cc1 | 8.73% |
| CCOc1ccc(N2CC(C(=O)NCCN3C(=O)S/C(=C\c4cccnc4)C3=O)CC2=O)cc1 (configuration not stated) | 8.89% |
| CC1CCC(NC(=O)C2c3ccccc3C(=O)N2Cc2ccc3c(c2)OCO3)CC1 (configuration not stated) | -0.02% |
| CC(C)N(C(=O)CSc1nnc(NC2CC2)s1)c1ccccc1 | -0.35% |
| O=[N+]([O-])c1cc(S(=O)(=O)CCCN2CCOCC2)ccc1F | 0.16% |
| Cc1nc(CNS(=O)(=O)c2cc([N+](=O)[O-])ccc2C)cs1 | 1.89% |
| Cc1cccc(-n2c(C)cc(/C=N/NC(N)=S)c2C)c1 | -4.16% |
| CC(C)(C)NC(=O)NC(=O)COC(=O)C1(C)CC1(Cl)Cl (configuration not stated) | 4.74% |
| COc1ccc(/C=C/C(=O)c2cc(Br)ccc(=O)c2O)cc1 | 40.7% (active) |
| CN(C)S(=O)(=O)N1CCC(Oc2cccc(C(=O)NCCCC3CCCC3)c2)CC1 | 3.19% |
| O=C(COc1ccccc1)N1CCN=C1SCc1cccc(F)c1 | 4.42% |
| CCC1(CC)C(=O)C2=C3C1[C@H](C(=O)OC)C=C(C(=O)OC)C[C@H]3[C@H]1C(=O)N(Cc3ccccc3)C(=O)[C@H]1[C@H]2C (some centres not stated) | 9.48% |
| O=C(NCc1cccnc1)c1cn(-c2ccccc2)nc1-c1cccs1 | -4.38% |
| C#CCOCCOCCOCCNc1nc(N2CCN(C(=O)C(Cc3ccc(O)cc3)n3cc(C(N)CC(C)C)nn3)CC2)nc(N2CCN(C(=O)C(Cc3ccc(O)cc3)n3cc(C(N)C(C)CC)nn3)CC2)n1 (configuration not stated) | 0.55% |
| Cc1c(C(=O)OCC(=O)N(CCC#N)c2ccccc2)oc2c1ccc1ccccc12 | -0.27% |

| Compound | inhibition |
| --- | --- |
| CCN(CC)S(=O)(=O)c1ccc2[nH]cc(C(=O)NCCc3ccccc3)c(=O)c2c1 | -0.23% |
| O=S(=O)(c1ccc(Cl)cc1)c1nc(-c2ccco2)oc1N1CCCCC1 | -3.3% |
| COc1nc(Oc2ccc(=O)n(C)n2)nc(N(C)C)n1 | 1.86% |
| CCc1ccc(-c2nn(-c3ccccc3)cc2CSC(=N)N)cc1 | 3.9% |
| CCOC(=O)CSc1nnc(CNC(=O)c2cccs2)n1-c1cc(OC)ccc1OC | 4.54% |
| CN(Cc1cccs1)C(=O)CN1C(=O)c2ccccc2S1(=O)=O | 4.08% |
| Nc1cccc(S(=O)(=O)Nc2ccc(SC(F)F)cc2)c1 | 26.6% (active) |
| O=[N+]([O-])C(=c1ccc2c(c1)N1C3=C(CCCC3)CC3CCCCC31N=2)[N+](=O)[O-] (configuration not stated) | 33.6% (active) |
| O=C(Oc1cccc(C(=S)N2CCOCC2)c1)c1cccc(Cl)c1 | 7.68% |
| CNC(=S)N/N=C/c1cn(Cc2ccc(C)cc2)c2ccccc12 | 18.1% |
| CCOc1ccc(NS(=O)(=O)c2ccc(C(=O)NCC(c3ccccc3OC)N3CCCC3)cc2)cc1 (configuration not stated) | 51.8% (active) |
| COc1ccc(/C=C2/S/C(=N/N=C3\CC4CCC3(C)C4(C)C)NC2=O)cc1 (configuration not stated) | 5.69% |
| O=C(Nc1ccc(Cl)cc1)C1c2cccc[n+]2CC(=O)N1Cc1ccc2c(c1)OCO2 (configuration not stated) | 25.9% (active) |
| COc1ccccc1-n1c(-c2cc(-c3ccco3)[nH]n2)n[nH]c1=S | 28.5% (active) |
| CC(CC(=O)N1CCN(c2ccccc2)CC1)c1ccccc1 (configuration not stated) | 0.04% |
| CC1=NNC(=O)C1CCC(=O)N/N=C(\C)c1ccc(Cl)cc1 (configuration not stated) | 3.21% |
| Cc1ccsc1C(=O)OCC(=O)NCCc1ccccc1 | 2.4% |
| CCn1nc(C)c(NC(=O)/C=C/c2ccc(OC)c(COc3ccc(Br)cc3)c2)c1C | 7.11% |
| CCC(C)NC(=O)CSC1=Nc2ccccc2C2=NC(CCC(=O)NCc3ccco3)C(=O)N12 (configuration not stated) | 2.48% |
| CC(C)c1ccc(-c2noc(C3CCCN(S(C)(=O)=O)C3)n2)cc1 (configuration not stated) | 26.1% (active) |
| CCSCc1nc(N)nc(NCCc2ccccc2)n1 | 5.83% |
| COc1cccc(CNC(=O)CCC2CCCN(C(=O)c3ccoc3C)C2)c1 (configuration not stated) | 5.56% |
| COc1ccc(COC(=O)NC(C(=O)O)c2ccccc2)cc1 (configuration not stated) | -0.13% |
